# TDP1 cell noCPT = qHTS for Inhibitors of human tyrosyl-DNA phosphodiesterase 1 (TDP1): qHTS in cells in absence of CPT; AID 686978, 2013; hit rate 15% among 420,000; Potency, µM (highest dose often 46.2 µM), inactives show at the highest dose activity change, negative = growth inhibition, hits mostly inhibitors; DT40 Tdp1-/- hTDP1 cells, no CPT, ATP luminescence, 48 h; further: nearly all actives have a fitted effect of over 55% in size
#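 Seeded 400 DT40-hTDP1 cells/well (vehicle DMSO, no 20 nM CPT); pinned compounds; ≥48 hr at 37 °C; CellTiter-Glo luminescence as viability measure.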
# TDP1 cell CPT = growth inhibition of DT40 Tdp1-/-;hTDP1 cells with camptothecin (screen for TDP1 inhibitors). chicken DT40 Tdp1-/-;hTDP1 cells + 20 nM CPT, ATP luminescence, 48 h. Potency, µM (series often up to 46.2 µM), without a hit: at the top dose activity change, negative = growth inhibition, usual class: inhibitors. hit rate 12% among 420,000; further: nearly all actives have a fitted effect of over 55% in size
#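 Cell growth measured by CellTiter-Glo luminescence after a minimum 48 h, 37 C compound exposure with 20 nM CPT in Tdp1-knockout DT40 cells stably expressing hTDP1, seeded 400/well; qHTS titration format.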
# VP16 counter = counter-screen for ROR gamma inhibitors: Gal4-VP16 reporter; Drosophila S2 Gal4-VP16 UAS-luciferase, luminescence, 20 h; Potency, µM (doses to about 53.6 µM), without a hit: at the top dose activity, negative = inhibition, usual class: inhibitors; hit rate 3.5% among 310,000; AID 2546;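 further: Gal4-VP16 expression switched on by copper sulfate through the metallothionein promoter; nearly all actives have a fitted effect of over 50% in size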
# RORg inh = ROR gamma (mouse) transcription inhibition; P51450; Drosophila S2 Gal4-RORgamma UAS-luciferase reporter, 20 h; Potency, µM (highest dose often 53.6 µM), without a hit: at the top dose activity change, negative = inhibition, actives largely listed as inhibitors; hit rate 5.4% among 310,000; further: nearly all actives have a fitted effect of over 60% in size
# Target sequence (P51450 whole entry, looked up, the tested form may be a part): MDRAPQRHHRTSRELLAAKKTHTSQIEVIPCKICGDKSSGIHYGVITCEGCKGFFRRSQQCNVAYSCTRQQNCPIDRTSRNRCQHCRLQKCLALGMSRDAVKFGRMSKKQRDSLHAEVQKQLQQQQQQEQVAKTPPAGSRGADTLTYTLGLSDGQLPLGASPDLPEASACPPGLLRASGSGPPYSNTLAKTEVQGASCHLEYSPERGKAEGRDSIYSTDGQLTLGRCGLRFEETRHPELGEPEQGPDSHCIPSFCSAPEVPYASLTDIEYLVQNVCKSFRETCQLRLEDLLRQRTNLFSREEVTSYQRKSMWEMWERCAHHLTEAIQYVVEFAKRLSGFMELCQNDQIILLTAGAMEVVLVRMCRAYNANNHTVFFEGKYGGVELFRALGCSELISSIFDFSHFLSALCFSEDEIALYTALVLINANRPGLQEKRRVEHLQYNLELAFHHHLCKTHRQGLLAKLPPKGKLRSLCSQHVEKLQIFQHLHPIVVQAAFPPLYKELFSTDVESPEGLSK
#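 Schneider cells (Drosophila), stable Gal4 DBD–ROR gamma + UAS-luc; 1 hr cmpd preincubation; Cu2+ induction 700 uM final; 20 hr ambient; luminescence.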
# TDP1 inh = inhibitors of human tyrosyl-DNA phosphodiesterase TDP1. Potency, µM (series often up to 130 µM), for the others: top-dose activity change, negative = inhibition, most hits filed as inhibitors. recombinant TDP1, AlphaScreen DNA substrate cleavage. AID 485290. Q9NUW8. hit rate 0.28% among 350,000; further: nearly all actives have a fitted effect of over 40% in size
#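 Compounds were preincubated with Tdp1 (1 nM final) for 15 min at room temperature before substrate (15 nM final) started a 5 min reaction; beads (10 ug/ml final) were then added for 10 min before AlphaScreen detection.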
# An asterisk follows results filed as active; ? = inconclusive; . = no result shown; ! = not confirmed by another sample; [ ] = another dose, or the depositor's remark. Hits are enriched below; roughly 19% of the tested compounds scored in any of these assays. The call rests on the fitted dose curve; in most records, active means well fitted curve in the direction sought with a large enough effect; inconclusive means small, poorly fitted or top-dose-only effect, or another doubt; inactive means no such curve, though single readings can be large; an effect the other way counts as inactive or inconclusive. On the % scale 0 is the no-effect control and ±100 the full control effect; potency means the concentration at half of the fitted maximal effect.
SMILES,TDP1 cell noCPT,TDP1 cell CPT,VP16 counter,RORg inh,TDP1 inh
COc1cccc(OCc2cc(C(=O)NCC3CCCCC3)no2)c1,7%,-7%,19%,7%,1%
O=C(CSc1nnc(CNC(=O)c2ccco2)o1)Nc1nc2ccccc2s1,-28%,-23%,10µM*,2.5µM*,.
CCOc1ccc2[nH]c3c(NCCN(CC)CC)ncnc3c2c1,-1%,13%,-10%,-14%,.
CC(NC(=O)Cn1c(=O)oc2cc(S(=O)(=O)NCc3ccccc3)ccc21)c1ccccc1 (stereo not drawn),?,?,.,.,0%
O=C(N/N=C/c1ccc(O)cc1O)C1CC1,9%,4%,.,.,.
COc1ccc(-c2nn(-c3ccccc3)cc2/C=N/Nc2ccccn2)cc1,.,.,4µM*,1.6µM*,-1%
Cc1cccc(C(=O)N/N=C/c2ccoc2)c1,0%,-6%,-5%,?,28µM*
Cc1ccc(C(=O)NC(=S)NNC(=O)c2ccccc2O)cc1,?,?,-1%,22%,.
COc1ccc(OCCSc2nc3ccccc3n2CC(=O)N2CCOCC2)cc1,-2%,-1%,.,.,6%
CCOc1cccc(C2c3c(oc4ccc(F)cc4c3=O)C(=O)N2CCc2ccc(OC)cc2)c1 (stereo not drawn),?,5.2µM*,.,.,1%
CC(=O)c1ccc(NC(=O)c2sc(-n3nc(C)c(Cc4ccc5c(c4)OCO5)c3C)nc2C)cc1,16µM*,16µM*,.,.,-7%
Cc1cccc(N2CCN(C(=O)[C@H](C)N3C(=O)C4CC=CCC4C3=O)CC2)c1C (stereo partly drawn),26µM*,23µM*,.,.,0%
O=C(CSc1nnc2c(Cl)cc(C(F)(F)F)cn12)NCc1ccc(F)cc1,-23%,4%,?,?,-3%
CCN(CC)C(=O)c1sc(NC(=O)c2cccc([N+](=O)[O-])c2)c(C#N)c1C,16µM*,21µM*,?,37%,-3%
COc1ccc(NC(=O)CSc2nnc(NC(=O)c3ccccc3C(=O)O)s2)cc1,?,26µM*,6%,-11%,2%
Cc1ccc(CNC(=O)COc2cccc3c2OC(C)(C)C3)cc1,18µM*,?,.,.,8%
Cc1c(C(=O)NCCCc2ccncc2)cnn1-c1ncc2c(n1)-c1ccccc1CC2,?,-5%[9.04 µM],.,.,.
COc1ccc(CCNc2ncnc3c2cnn3-c2ccc(F)cc2)cc1,?,?,.,.,3%
O=C(NCC1CC1)Nc1cccc(Cl)c1,1%,-9%,-12%,14%,.
O=C(NNC(=O)c1cc(-c2ccncc2)nc2ccccc12)c1cccc(Cl)c1,-24%,-9%,.,.,.
COc1ccc(CCNC(=S)c2ccccc2)cc1OC,?,21µM*,16µM*,?,.
CCOc1ccc(NC(=O)c2nsc(Cl)c2Cl)cc1,-21%,-25%,?,-3%,0%
Cc1nc(C)c(-c2ccc(SCC(=O)Nc3ccc(C)c(F)c3)nn2)s1,-28%,-22%,.,.,2%
CC(C)C[C@@H](CO)N1CCN(C)CCC1=O,-10%,3%,0%,-8%,.
CCOc1cccc2sc(NC(=O)c3ccc(S(=O)(=O)N4CCCc5ccccc54)cc3)nc12,-29%,-17%,.,.,-5%
O=C(NC(=S)NNC(=O)c1ccccc1O)c1cccs1,26µM*,23µM*,-4%,-22%,.
C/C(Cl)=C/Cn1c(SCCN2CCOCC2)nc2c1c(=O)[nH]c(=O)n2C,-18%,-16%,3%,8%,0%
COc1cc(CCC(=O)Nc2cccc(S(=O)(=O)N(C)C)c2)cc(OC)c1OC,26µM*,?,7%,20%,6%
COc1ccc(C(=O)NC2CCCc3c2cnn3-c2cccc(C)c2C)o1 (stereo not drawn),23µM*,21µM*,?,?,5%

# Compound activity from PubChem BioAssay.
